# Source: PubChem (Broad Institute)
# This is one part of a sample in which hits are shown more often than they occur.
# DUX4 txn inh: blocks DUX4-driven transcriptional activation; 293T-iDUX4 ZSCAN4-Gaussia luciferase reporter, 24 h; stronger effect = lower value; activity change, negative = inhibition, % (concentration not given with the values); 37,000 tested, 0.8% active;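 active = mean inhibition of at least 10% in the main channel, exceeding the control channel by a set limit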
# Hits are given with their value; . = inactive; ! = not confirmed by another sample.
SMILES,DUX4 txn inh
OC[C@@H]1[C@H](c2ccc(-c3cccc(F)c3)cc2)[C@@H]2CN(Cc3cncnc3)CCCCN12,.
OC[C@@H]1[C@H](c2ccc(C#Cc3ccccc3F)cc2)[C@@H]2CN(CC3CCOCC3)CCCCN12,.
COc1ccc2c3c(n(C)c2c1)[C@H](CO)N(Cc1ccccc1OC)CC31CN(C(=O)C2CC2)C1,.
OC[C@@H]1[C@H](c2ccc(-c3cccc(F)c3)cc2)[C@H]2CN(Cc3cncnc3)CCCCN12,.
CNC[C@H]1Oc2ccc(NC(=O)Cc3cn(C)c4ccccc34)cc2C(=O)N([C@@H](C)CO)C[C@@H]1C,.
CC(C)CC#Cc1ccc([C@@H]2[C@H]3CN(S(=O)(=O)c4ccc(F)cc4)CCCCN3[C@H]2CO)cc1,-22
OC[C@H]1[C@@H](c2ccc(-c3cccc(F)c3)cc2)[C@@H]2CN(Cc3cncnc3)CCCCN12,.
N#Cc1ccc(-c2ccc(C3[C@@H]4CN(C(=O)c5ccncc5)C[C@H]3N4)cc2)cc1 (stereo not given in full),.
Cc1cccc(-c2ccc([C@@H]3[C@@H](CO)N4CCCCN(Cc5ccncc5)C[C@H]34)cc2)c1,.
CCCC#Cc1ccc([C@H]2[C@H](CO)N3CCCCN(CC4CCOCC4)C[C@@H]23)cc1,.
COc1ccc(C#Cc2ccc([C@H]3[C@H](CO)N4CCCCN(Cc5ccccc5F)C[C@@H]34)cc2)cc1,-21.2
O=C(C1CCOCC1)N1C[C@@H]2N[C@H](C1)C2c1ccc(-c2cccc(F)c2)cc1 (stereo not given in full),.
COc1ccccc1C#Cc1ccc([C@@H]2[C@H]3CN(CCC(F)(F)F)CCCCN3[C@H]2CO)cc1,-29.7
CO[C@H]1CN(C)C(=O)c2ccc(NC(C)=O)cc2OC[C@@H](C)N(Cc2cccnc2)C[C@@H]1C,.
COCC(=O)N1CC2(CN[C@@H](CO)c3c2c2ccc(OC)cc2n3C)C1,.
COc1ccc(NC(=O)Nc2ccc3c(c2)[C@@H]2C[C@@H](CC(=O)NCC4CC4)O[C@@H](CO)[C@@H]2O3)cc1,.
C(=C\c1ccc(C2[C@@H]3CN(Cc4nccs4)C[C@H]2N3)cc1)/c1ccccc1 (stereo not given in full),-32!
COCC(=O)Nc1ccc2c(c1)OC[C@H](C)N(C(=O)CC1CC1)C[C@@H](C)[C@H](OC)CN(C)C2=O,.
C[C@H](CO)N1C[C@H](C)[C@H](CN(C)Cc2ccc(O)cc2)OCc2ccccc2-c2ccccc2C1=O,.
COc1cccc(-c2ccc([C@H]3[C@H](CO)N(C(=O)C4CC4)C34CN(C(C)=O)C4)cc2)c1,.
CC(=O)N1C[C@@H]2N[C@H](C1)C2c1ccc(-c2ccccc2)cc1 (stereo not given in full),.
CCCN1[C@H](C(=O)NC2CCCC2)[C@@H](CO)[C@@H]2Cn3c(ccc(-c4cccnc4)c3=O)[C@@H]21,.
O=S(=O)(c1ccc(F)cc1)N1CCCCN2[C@@H](CO)[C@H](c3ccc(C#CC4CC4)cc3)[C@@H]2C1,-26
CCCC(=O)N1CC2(C1)CN(Cc1ccncc1)[C@H](CO)c1[nH]c3cc(OC)ccc3c12,.
O=C(c1cccnc1)N1C[C@@H]2N[C@H](C1)C2c1ccc(-c2ccccc2)cc1 (stereo not given in full),.
SMILES,DUX4 txn inh
CCC(=O)N1CC(=O)N2[C@H](C1)[C@H](c1ccc(-c3ccccc3F)cc1)[C@@H]2CO,.
COc1ccc2c3c([nH]c2c1)[C@@H](CO)N(Cc1ccncc1)CC31CN(C(=O)c2cccnc2)C1,.
C[C@H]1CN([C@@H](C)CO)C(=O)c2ccccc2-c2ccccc2CO[C@@H]1CN(C)Cc1ccc(Cl)c(Cl)c1,-42
CCCC(=O)N1CCC2(CC1)CN(Cc1ccc(Cl)cc1)[C@H](CO)c1[nH]c3cc(OC)ccc3c12,-63
CO[C@@H]1CC[C@@H]2CCN(C)C(=O)CC3(CCCCC3)CN(C)C(=O)c3cc(C#N)ccc3OC[C@H]1O2,.
O=S(=O)(c1ccccc1)N1CCCCN2[C@@H](CO)[C@@H](c3ccc(C#CC4CCCC4)cc3)[C@@H]2C1,.
C/C=C/c1ccc([C@@H]2[C@@H](CO)N(C(C)=O)[C@@H]2CN(C)S(C)(=O)=O)cc1,.
O=C(c1cccnc1)N1CC2(C1)[C@@H](c1ccccc1)[C@@H](CO)N2CC1CC1,.
N#Cc1cccc(-c2ccc(C3[C@@H]4CN(C(=O)C5CCCCC5)C[C@H]3N4)cc2)c1 (stereo not given in full),-52!
CN(C)C(=O)c1cccc(-c2ccc(C3[C@H]4CNC[C@@H]3N4Cc3cc(F)ccc3F)cc2)c1 (stereo not given in full),.
COc1ccc2c3c([nH]c2c1)[C@@H](CO)N(C(=O)C1CCCCC1)CC31CCN(C)CC1,.
CC=Cc1ccc2n(c1=O)C[C@@H]1[C@@H](CO)[C@H](C(=O)NCC)[C@H]2N1S(=O)(=O)c1cn(C)cn1 (mixture of isomers),.
O=C(C1CC1)N1CCCCN2[C@H](C1)[C@H](c1ccc(-c3cccc(F)c3)cc1)[C@@H]2CO,.
